Source: PubChem (Broad Institute)
Shown is part of a subset that was picked to be rich in hits.
PglD inh: inhibitors of Campylobacter jejuni PglD acetyltransferase; purified PglD enzyme, DTNB colorimetric CoA detection; inhibition, % at 12.5 µM; 360,000 compounds, 0.098% hits; AID 602405; in the data active = inhibition above about 16%, passing the limit was not always enough; inconclusive = no clear call, values can overlap the other calls
DENV2 CPE rescue: protects cells from dengue virus 2 cytopathic effect; 350,000 compounds, 1.7% hits; AID 651640; CPE inhibition, % at 9.99 µM; DENV2-infected cells, cytopathic effect rescue, plate reader; in the data active = CPE inhibition above about 20%, passing the limit was not always enough; inconclusive = no clear call, values can overlap the other calls; tested in BHK-21 cells;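 note: 0% = median of neutral control wells and 100% = median of positive control wells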
Rtt109 HAT inh: C. albicans Rtt109 histone acetyltransferase inhibition; 330,000 compounds, 0.16% hits; inhibition, % at 34.9 µM; purified Rtt109/Vps75, ThioGlo CoA-SH fluorescence, 4 h; AID 540336;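 active = inhibition of at least 50% in every replicate; inconclusive = best replicate reaches 50% inhibition but some replicates fall short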
Target sequence (Q5AAJ8 whole entry, looked up): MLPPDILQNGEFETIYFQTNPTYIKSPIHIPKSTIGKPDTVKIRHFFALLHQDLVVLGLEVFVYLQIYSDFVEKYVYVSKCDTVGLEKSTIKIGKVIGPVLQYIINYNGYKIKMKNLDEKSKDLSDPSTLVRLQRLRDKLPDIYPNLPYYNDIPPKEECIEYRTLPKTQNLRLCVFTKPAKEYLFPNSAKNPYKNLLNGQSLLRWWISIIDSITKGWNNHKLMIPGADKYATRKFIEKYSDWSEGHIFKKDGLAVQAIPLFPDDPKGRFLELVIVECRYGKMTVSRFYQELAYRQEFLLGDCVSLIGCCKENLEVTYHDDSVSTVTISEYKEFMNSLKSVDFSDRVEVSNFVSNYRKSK
Glyco luc inh: blocks N-linked glycosylation in D54 reporter cells. D54 ERlucT glycosylation luciferase reporter, 24 h; percent of 100 nM tunicamycin response. reporter increase, % at 12.5 µM. 360,000 compounds, 0.23% hits. AID 588692;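 active = mean luciferase reporter signal, scaled so untreated is 0 and the glycosylation-blocking control 100, at or above a set limit in every replicate; inconclusive = mean reaches the limit but not every replicate does; inactive = mean below the limit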;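 note: luciferase carries N-glycosylation sites so blocking glycosylation raises the light; 0% = median of neutral control wells and 100% = median of 100 nM tunicamycin wells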
An asterisk follows results filed as active; ? = inconclusive; . = no result given; ! = repeats disagree.

SMILES	PglD inh	DENV2 CPE rescue	Rtt109 HAT inh	Glyco luc inh
C[C@@H]1CCCCO[C@@H](CN(C)C(=O)Nc2ccc3c(c2)OCO3)[C@H](C)CN([C@@H](C)CO)C(=O)c2cc(NS(C)(=O)=O)ccc2O1	1	3	.	.
O=C(C[C@@H]1CC[C@H]2[C@@H](COC[C@@H](O)CN2Cc2cccc(-c3ccncc3)c2)O1)N1CCCCC1	8	29*	.	.
Cc1ccc(N(C)C)cc1	.	22*	.	.
CN1CCN(C2CCN(c3ccc(Nc4nnc(Cl)c(Nc5ccccc5S(C)(=O)=O)n4)c(OC(CF)CF)c3)CC2)CC1	-4	37*	4	-4
COc1ccc(-c2cc(-c3cc(C)ccc3O)[nH]n2)cc1	.	-4	0	4
O=C1CCCC2=C1C1(CCCCC1)N=C(Nc1nc3ccccc3o1)N2	.	.	-4	47*
COc1ccc(-c2cnc3c(c2)C(=O)N([C@H](C)CO)C[C@H](C)[C@H](CN(C)S(=O)(=O)c2ccc(F)cc2)O3)cc1	0	12	.	.
Cc1ccc(NC(=O)C(=O)NCC2CCCN2S(=O)(=O)c2cccs2)cc1 (stereo not drawn)	0	38*	6	-2
COc1ccc(NC(=O)Nc2ccc3c(c2)CC(=O)N([C@@H](C)CO)C[C@@H](C)[C@@H](CN(C)C(=O)NC2CCCCC2)O3)cc1	0	4	.	.
CC(C)CC#Cc1ccc2c(c1)O[C@@H](CN(C)C)[C@@H](C)CN([C@@H](C)CO)S2(=O)=O	3	27*	.	.
O=C(C1CCOCC1)N1[C@H](CO)[C@@H]2c3ccccc3NC[C@@H]21	0	.	.	.
CCCN1C=CC(=C2C(=O)c3ccccc3C2=O)C=C1	2	.	7	-25
O=C(NCc1ccc2c(c1)OCO2)C(=O)NCC1OCCCN1S(=O)(=O)c1ccccc1 (stereo not drawn)	-4	41*	.	4
C[C@H](CO)N1C[C@H](C)[C@H](CN(C)C(=O)NC2CCCCC2)Oc2ccc(NC(=O)Cn3cnnn3)cc2C1=O	1	99*	.	.
O=C(N[C@H]1CC[C@H](CCNC(=O)C2CCCCC2)O[C@@H]1CO)c1ccncc1	2	28*	.	.
CCNC(=O)C[C@@H]1CC[C@H]2[C@@H](COC[C@@H](O)CN2S(=O)(=O)c2ccccc2F)O1	-41	23*	.	.
C[C@@H]1CN([C@H](C)CO)C(=O)Cc2cc(NC(=O)C3CC3)ccc2O[C@@H]1CN(C)S(=O)(=O)c1ccc(Cl)cc1	-5	-10	.	.
CC1=C(C(=O)N(C)C)CC(CC(=O)NC2CCCCC2)C(=O)N1Cc1ccc(C(C)(C)C)cc1 (stereo not drawn)	6	43*	.	6
O=C(O)CSc1ncccc1C(=O)O	.	46*	-4	2
COc1ccc2c3c([nH]c2c1)[C@@H](CO)N(S(C)(=O)=O)CC31CCN(C(=O)c2ccccc2)CC1	.	-6	.	.
C[C@H]1CN([C@@H](C)CO)C(=O)c2cccc(NC(=O)C3CCCCC3)c2O[C@@H]1CN(C)C(=O)Nc1ccc2c(c1)OCO2	-3	58*	.	.
C[C@@H]1CN([C@@H](C)CO)C(=O)c2cc(NC(=O)Cc3cn(C)c4ccccc34)ccc2O[C@@H]1CN(C)S(C)(=O)=O	-2	-15	.	.
CC1COCC(C)N1C(=O)c1cccnc1 (stereo not drawn)	8	18	.	1
C[C@@H]1CN([C@H](C)CO)C(=O)c2cc(NC(=O)CCN3CCOCC3)ccc2O[C@@H]1CN(C)C(=O)Nc1ccc2c(c1)OCO2	2	50*	.	.
CCOc1ccc(NC(=O)C2CC(=O)N(CCc3ccccc3)C2)cc1OC (stereo not drawn)	4	89*	-1	0
SMILES	PglD inh	DENV2 CPE rescue	Rtt109 HAT inh	Glyco luc inh
COc1ccc(S(=O)(=O)N(C)C[C@H]2OCCCC[C@H](C)Oc3ccc(NC(=O)CCCN(C)C)cc3C(=O)N([C@H](C)CO)C[C@H]2C)cc1	1	38*	.	.
COc1ccc(OC)c(S(=O)(=O)N2CCN(c3c(C)cccc3C)CC2)c1	-2	27*	2	-2
COc1ccc2c3c(n(C)c2c1)[C@H](CO)N(S(=O)(=O)c1ccc(C)cc1)CC31CCN(C)CC1	.	-1	.	.
CCCNC(=O)N1CC2(CCN(S(=O)(=O)CC)CC2)c2c([nH]c3cc(OC)ccc23)[C@@H]1CO	.	31*	.	.
C[C@@H](NC(=O)C[C@H]1CC[C@H](NC(=O)C2CC2)[C@@H](CO)O1)c1ccccc1	8	-4	.	.
O=C(Nc1ccc(F)cc1)N1CC(=O)N2[C@H](CO)[C@@H](c3ccc(Br)cc3)[C@@H]2C1	.	5	.	.
OCc1ccc(N=Nc2ccccc2)cc1	0	3	5	-9
O=C(C[C@@H]1C[C@H]2c3cc(NS(=O)(=O)c4ccc(F)cc4)ccc3O[C@H]2[C@H](CO)O1)NCc1cccc(F)c1	-3	-2	.	.
CC(C)NC(=O)Nc1cccc2c1O[C@H](CN(C)C(=O)NC(C)C)[C@@H](C)CN([C@@H](C)CO)C2=O	3	18	.	.
